Screen size: about 3,200 compounds; about 300 (9.4%) showed activity. Only a selection was taken, and actives are over-represented in it overall.
System: A673/TR/shEF
Experiment: cell viability (LOESS-normalised, relative to median of negative controls) (log2 ratio); higher = more viable cells (less compound effect), active = hit call of the paper (over 3 MAD below the median)
Conditions: treatment time: 72 h
In short: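 For three days, A673/TR/shEF Ewing sarcoma cells in 384-well plates (1,500 per well) were treated with library compounds at two or more concentrations or with DMSO controls, after doxycycline had been added or withheld 24 h beforehand to induce EWS-FLI1 shRNA knockdown. Viability was read by CellTiter-Glo luminescence on an Envision reader. The data were LOESS-corrected per plate, divided by the median of negative controls and log2-transformed.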

[1] = 0.25 µM, library screen: screen1, EWS-FLI1 expression: high (no doxycycline)
[2] = 0.25 µM, library screen: screen1, EWS-FLI1 expression: low (doxycycline-induced shRNA knockdown)
[3] = 2.5 µM, library screen: screen1, EWS-FLI1 expression: high (no doxycycline)
[4] = 2.5 µM, library screen: screen1, EWS-FLI1 expression: low (doxycycline-induced shRNA knockdown)
[5] = 0.103 µM, library screen: screen3, EWS-FLI1 expression: high (no doxycycline)
[6] = 0.103 µM, library screen: screen3, EWS-FLI1 expression: low (doxycycline-induced shRNA knockdown)
[7] = 0.308 µM, library screen: screen3, EWS-FLI1 expression: high (no doxycycline)
[8] = 0.308 µM, library screen: screen3, EWS-FLI1 expression: low (doxycycline-induced shRNA knockdown)
[9] = 0.926 µM, library screen: screen3, EWS-FLI1 expression: high (no doxycycline)
[10] = 0.926 µM, library screen: screen3, EWS-FLI1 expression: low (doxycycline-induced shRNA knockdown)
[11] = 2.8 µM, library screen: screen3, EWS-FLI1 expression: high (no doxycycline)
[12] = 2.8 µM, library screen: screen3, EWS-FLI1 expression: low (doxycycline-induced shRNA knockdown)
[13] = 8.3 µM, library screen: screen3, EWS-FLI1 expression: high (no doxycycline)
[14] = 8.3 µM, library screen: screen3, EWS-FLI1 expression: low (doxycycline-induced shRNA knockdown)
[15] = 25 µM, library screen: screen3, EWS-FLI1 expression: high (no doxycycline)
[16] = 25 µM, library screen: screen3, EWS-FLI1 expression: low (doxycycline-induced shRNA knockdown)
[17] = 0.25 µM, library screen: screen2, EWS-FLI1 expression: high (no doxycycline)
[18] = 0.25 µM, library screen: screen2, EWS-FLI1 expression: low (doxycycline-induced shRNA knockdown)
[19] = 2.5 µM, library screen: screen2, EWS-FLI1 expression: high (no doxycycline)
[20] = 2.5 µM, library screen: screen2, EWS-FLI1 expression: low (doxycycline-induced shRNA knockdown)
[21] = 0.025 µM, library screen: screen1, EWS-FLI1 expression: high (no doxycycline)
[22] = 0.025 µM, library screen: screen1, EWS-FLI1 expression: low (doxycycline-induced shRNA knockdown)
[23] = 25 µM, library screen: screen1, EWS-FLI1 expression: high (no doxycycline)
[24] = 25 µM, library screen: screen1, EWS-FLI1 expression: low (doxycycline-induced shRNA knockdown)

Measured: cell viability (log2)

CC1(C)C(=O)CC[C@@]2(C)C1C[C@@H](O)[C@@]1(C)C3=CC(=O)O[C@@H](c4ccoc4)[C@]3(C)CCC21 (some centres not stated)
inactive: [1] 0.0874 | [2] 0.0583 | [3] 0.0284 | [4] 0.0454

COc1cc2c(cc1O)C(Cc1ccc(O)cc1)N(C)CC2 (configuration not stated)
inactive: [1] 0.127 | [2] 0.111 | [3] 0.067 | [4] 0.114

O=C(O[C@@H]1Cc2c(O)cc(O)cc2O[C@@H]1c1cc(O)c(O)c(O)c1-c1c([C@H]2Oc3cc(O)cc(O)c3C[C@H]2O)cc(O)c(O)c1O)c1cc(O)c(O)c(O)c1
inactive: [1] 0.0332 | [2] 0.0641 | [3] 0.0977 | [4] -0.0327

COc1ncc(-c2ccc3nccc(-c4ccnnc4)c3c2)cc1NS(=O)(=O)c1ccc(F)cc1F
active: [5] -0.686 | [6] -0.505 | [7] -1.07 | [8] -0.722 | [9] -1.88 | [10] -1.31 | [11] -2.85 | [12] -2.24 | [13] -3.29 | [14] -2.78 | [15] -3.83 | [16] -3.59

CC(=O)Nc1ccc2c(c1)C1C=CCC1C(c1ccc(Cl)cc1Cl)N2 (configuration not stated)
inactive: [1] 0.141 | [2] 0.199 | [3] 0.113 | [4] 0.349

CCOC(=O)c1c(C)cc(O)c(C)c1O
inactive: [1] 0.117 | [2] 0.0649 | [3] 0.0865 | [4] 0.119

CS(=O)(=O)c1ccc2nc(NC(=O)c3cccc(Cl)c3)sc2c1
inactive: [2] 0.0657 | [3] 0.0503 | [4] 0.0275
active: [1] -0.0938

CS(=O)(=O)c1ccc(C(=O)Nc2ccc(Cl)c(-c3ccccn3)c2)c(Cl)c1
inactive: [5] 0.0228 | [6] 0.046 | [7] 0.0359 | [8] 0.0158 | [9] 0.0316 | [10] 0.0515 | [11] 0.0335 | [12] 0.0126 | [13] 0.0254 | [14] 0.0522 | [15] 0.025 | [16] 0.0484

COC(=O)C[C@H]1C(C)(C)C(=O)[C@@H]2C[C@@]3(O)C4=CC(=O)O[C@@H](c5ccoc5)[C@]4(C)CCC3[C@@]1(C)C2=O (some centres not stated)
inactive: [1] 0.0813 | [2] 0.00839 | [3] 0.172 | [4] 0.118

COc1ccccc1C1NC(=S)NC(C)=C1C(=O)Nc1ccccc1Cl (configuration not stated)
inactive: [1] 0.153 | [2] 0.0944 | [3] 0.107 | [4] 0.0425

Cc1cc(=O)c2c(O)cc(O)c(C)c2o1
inactive: [1] 0.111 | [2] 0.0695 | [3] 0.0905 | [4] 0.0937

COc1ccc(-c2nc3ccc(C4=NNC(=O)CC4C)cc3[nH]2)cc1 (configuration not stated)
inactive: [5] -0.0122 | [6] 0.0487 | [7] -0.0245 | [8] -0.0302 | [9] -0.00296 | [10] -0.0241 | [11] 0.0147 | [12] -0.00868 | [13] -0.0247 | [14] 0.0168 | [15] -0.172 | [16] -0.00571

O=C(/C=C/c1cccc(S(=O)(=O)Nc2ccccc2)c1)NO
active: [11] -0.399 | [12] -0.113 | [13] -1.47 | [14] -0.52 | [15] -4.33 | [16] -2.11
inactive: [5] 0.0161 | [6] 0.0578 | [7] 0.00773 | [8] 0.0247 | [9] -0.074 | [10] -0.000337

O=C(C=Cc1ccccc1)c1ccccc1O
inactive: [1] 0.0713 | [2] 0.0789 | [3] 0.0334 | [4] 0.11

O=C(/C=C/c1ccccc1)c1c(O)cc(O)cc1O
inactive: [1] 0.0431 | [2] 0.0419 | [3] 0.0216 | [4] -0.0857

O=S(=O)(c1ccc(Br)c2ccccc12)n1ccnc1
inactive: [1] 0.091 | [2] 0.0921 | [3] 0.103 | [4] 0.117

Cc1ccc(NC(=O)c2ccc(OC3CSC3)cc2)cc1
inactive: [1] -0.0477 | [2] -0.0107 | [3] 0.0585 | [4] 0.076

CCOc1cc(C(=O)Nc2ccc([N+](=O)[O-])cc2)cc(OCC)c1OCC
inactive: [1] 0.054 | [2] 0.0461 | [3] 0.0696 | [4] -0.156

COCc1cc(C)nc(SCC(=O)NC(C)(C)C)c1C#N
inactive: [1] 0.122 | [2] 0.0633 | [3] 0.0645 | [4] -0.0386

O=C1N(c2ccccc2)c2ccccc2C1(Cc1ccncc1)Cc1ccncc1
inactive: [17] 0.0704 | [18] 0.0498 | [20] 0.0762
active: [19] -0.0773

NC(=O)NCC(N)C(=O)O (configuration not stated)
inactive: [1] -0.0311 | [2] 0.00393 | [3] 0.0385 | [4] 0.0656

O=C(O)/C=C(/CC(=O)O)C(=O)O
inactive: [1] 0.0822 | [2] 0.00778 | [3] 0.03 | [4] 0.0214

O=C1C=C(O)c2ccccc2C1=O
inactive: [1] 0.0525 | [2] -0.00535 | [3] 0.0828 | [4] 0.181

CCCCCCCCCCCCCCCCCC(=O)OC(CC(=O)O)C[N+](C)(C)C (configuration not stated)
inactive: [1] 0.12 | [2] -0.0279 | [17] 0.206 | [18] 0.0207 | [3] 0.187 | [4] 0.0146 | [19] 0.154 | [20] 0.133

CCCCCCCCCCCCCCCC(=O)O[C@H](CC(=O)[O-])C[N+](C)(C)C
active: [23] -0.454 | [24] -0.672
inactive: [21] 0.0342 | [22] 0.0241 | [1] 0.194 | [2] 0.0339 | [3] 0.0599 | [4] -0.023

CCCCCCCCCCCCCCCC(=O)OC(CC(=O)[O-])C[N+](C)(C)C (configuration not stated)
inactive: [17] 0.153 | [18] 0.133 | [19] 0.18 | [20] 0.0929

NC(=Nc1nc2ccccc2o1)NC(=O)c1sc2ccccc2c1Cl
inactive: [1] 0.078 | [2] 0.000721 | [3] 0.0829 | [4] -0.0453

COC1=C(OC)C(=O)c2ccccc2C1=O
inactive: [17] 0.153 | [18] 0.0608 | [19] 0.12 | [20] 0.0758

O=C1c2ccccc2-c2n[nH]c3cccc1c23
active: [23] -0.11
inactive: [21] 0.132 | [22] 0.0656 | [1] 0.181 | [2] -0.0312 | [3] -0.0168 | [4] 0.228 | [24] 0.104

CCC(C)CCCCC(=O)NC(CCNCS(=O)(=O)O)C(=O)NC(C(=O)NC(CCNCS(=O)(=O)O)C(=O)NC1CCNC(=O)C(C(C)O)NC(=O)C(CCNCS(=O)(=O)O)NC(=O)C(CCNCS(=O)(=O)O)NC(=O)C(CC(C)C)NC(=O)C(CC(C)C)NC(=O)C(CCNCS(=O)(=O)O)NC1=O)C(C)O (configuration not stated)
inactive: [1] 0.117 | [2] 0.0486 | [3] 0.103 | [4] -0.0146

CC(C)(O)CC[C@@H](O)[C@@](C)(O)[C@H]1CC[C@@]2(O)C3=CC(=O)[C@@H]4C[C@@H](O)[C@@H](O)C[C@]4(C)[C@H]3CC[C@]12C
inactive: [1] 0.0407 | [2] 0.101 | [3] 0.0783 | [4] 0.0234

C=C1C(CCl)(CCl)C2(Cl)C(Cl)C(Cl)C1(Cl)C2(Cl)Cl (configuration not stated)
inactive: [1] 0.0656 | [2] 0.021 | [3] 0.0692 | [4] 0.132

COC(=O)[C@@H]1OC(=O)C2OC23[C@@]1(C)CCC1[C@@]2(C)CCC(=O)C(C)(C)C2C[C@@H](OC(C)=O)[C@]13C (some centres not stated)
inactive: [1] 0.0302 | [2] 0.00682 | [3] 0.123 | [4] 0.0574

COc1cc(/C=C/C(=O)O)ccc1O
inactive: [1] 0.0581 | [2] -0.0401 | [3] 0.12 | [4] -0.00647

COC(=O)/C=C/c1cc(O)ccc1O
inactive: [21] 0.177 | [22] 0.0349 | [1] 0.18 | [2] 0.0134 | [17] 0.108 | [18] 0.184 | [4] -0.137 | [19] 0.0473 | [20] 0.11
active: [3] -0.379 | [23] -0.809 | [24] -0.511

O=C(/C=C/c1ccc(O)cc1O)c1ccccc1
inactive: [1] 0.0477 | [2] 0.0515 | [3] 0.136 | [4] 0.0296

CC(=O)O[C@@H]1CC[C@@]2(C)[C@H](CC[C@@H]3[C@@H]2C[C@H](OC(C)=O)[C@]2(C)[C@@H](C(C)=O)CC[C@@H]32)C1
inactive: [1] 0.135 | [2] 0.117 | [3] 0.0696 | [4] 0.102

CC(C1OC(C)(C)C(O)C1O)[C@@H]1CC[C@]2(C)C3=CCC4C(C)(C)C(=O)CC[C@]4(C)C3CC[C@@]12C (some centres not stated)
inactive: [1] 0.062 | [2] 0.126 | [3] 0.148 | [4] 0.137

c1ccc([C@H]2CN3CCSC3=N2)cc1
inactive: [21] 0.0743 | [22] 0.0216 | [5] 0.103 | [6] 0.000516 | [1] 0.0991 | [2] 0.0737 | [17] 0.069 | [18] 0.0838 | [7] 0.127 | [8] 0.0938 | [9] 0.0997 | [10] 0.0447 | [4] 0.0839 | [19] 0.126 | [20] 0.0627 | [11] 0.136 | [12] 0.0913 | [13] 0.12 | [14] 0.085 | [24] -0.0899 | [15] 0.0427 | [16] 0.11
active: [3] -0.0948 | [23] -0.295

c1ccc(C2CN3CCSC3=N2)cc1 (configuration not stated)
inactive: [21] 0.0711 | [22] 0.0575 | [1] 0.0459 | [2] 0.00911 | [17] 0.102 | [18] 0.0185 | [4] 0.107 | [19] 0.166 | [20] 0.00181 | [24] 0.0697
active: [3] -0.215 | [23] -0.261

Brc1ccc([C@H]2CN3CCSC3=N2)cc1
inactive: [21] 0.216 | [22] 0.000942 | [1] 0.234 | [2] 0.105 | [17] -0.0213 | [18] 0.123 | [4] -0.0691 | [19] 0.117 | [20] 0.109
active: [3] -0.357 | [23] -0.468 | [24] -0.309
